Screening results from PubChem BioAssay.
The list is not random: actives were taken first. Their share in the collection is about 7.4%.
D1 allo mod: allosterically modulates the human D1 dopamine receptor | HEK293 D1, CRE-luciferase, dopamine EC30 potentiation; actives deviate in either direction | 58,000 compounds, 5.9% hits | B-score at 10 µM | P21728;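 active = luminescence count or its row- and column-corrected plate score outside the 99.7% band of the plate's sample wells, on either side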
FXIa inh mix: blocks human factor XIa in pooled compound mixtures. inhibition, % at 5 µM. 62,000 compounds, 0.19% hits. purified FXIa, fluorogenic substrate. AID 680;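 also: each value is inhibition by a whole ten-compound pool holding the compound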
M1 agonist: activates the M1 muscarinic receptor | CHO-M1 cells, Fluo-4 calcium fluorescence, agonist mode; hits give high values | B-score at 10 µM | 64,000 compounds, 3% hits | AID 626;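 active = fluorescence rise, raw or as B-score row- and column-corrected plate score, outside the 99.7% band of its plate's samples, either direction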
FXIIa inh mix: inhibitors of human coagulation factor XIIa, pooled mixtures; 62,000 compounds, 0.2% hits; purified FXIIa, fluorogenic substrate; inhibition, % at 5 µM
hDAT+cocaine: changed human dopamine transporter uptake under cocaine IC80; Q01959; LLC-PK1 hDAT cells, [14C]-dopamine uptake with cocaine IC80; actives deviate in either direction; B-score at 10 µM; 110,000 compounds, 1.3% hits; AID 449768;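 active = Z score or B-score, a plate-position-corrected score, falls beyond the plate's 99.7% confidence bounds, in either direction; inactive = both scores lie inside the 99.7% bounds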
Target sequence (Q01959 whole entry, looked up): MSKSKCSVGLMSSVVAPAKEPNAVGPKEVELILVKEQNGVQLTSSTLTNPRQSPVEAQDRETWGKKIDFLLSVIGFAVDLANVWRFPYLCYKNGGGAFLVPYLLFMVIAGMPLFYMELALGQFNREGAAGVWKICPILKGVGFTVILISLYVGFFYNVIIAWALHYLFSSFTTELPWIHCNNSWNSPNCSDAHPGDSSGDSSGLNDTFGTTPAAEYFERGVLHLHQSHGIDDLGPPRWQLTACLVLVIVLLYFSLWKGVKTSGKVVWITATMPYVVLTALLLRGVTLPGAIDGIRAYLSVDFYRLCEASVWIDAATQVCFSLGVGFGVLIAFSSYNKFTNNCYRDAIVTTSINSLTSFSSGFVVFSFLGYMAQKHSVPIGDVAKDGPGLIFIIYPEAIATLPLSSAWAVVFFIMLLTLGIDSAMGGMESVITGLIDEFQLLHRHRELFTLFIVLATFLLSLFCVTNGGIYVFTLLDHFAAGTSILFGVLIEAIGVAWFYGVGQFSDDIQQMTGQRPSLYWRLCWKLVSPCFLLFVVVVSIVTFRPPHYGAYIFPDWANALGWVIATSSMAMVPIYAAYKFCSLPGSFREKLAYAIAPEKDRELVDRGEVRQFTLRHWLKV
M1 antag: antagonists of rat M1 muscarinic receptor; P08482; CHO-M1 cells, Fluo-4 calcium, ACh EC80 antagonist mode; hits give low values; B-score at 10 µM; 64,000 compounds, 3.4% hits;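 active = calcium fluorescence response, raw or row-and-column corrected B-score, differing from the plate sample mean either way at a set confidence level, mostly lower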
M1 antag confirm: M1 muscarinic receptor (rat) antagonism, confirmed. CHO-M1 cells, Fluo-4 calcium, ACh EC80 antagonism; hits give low values. shares compounds with M1 antag. calcium response (max-min fluorescence) at 10 µM. 1,700 compounds, 43% hits;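 active = calcium response below the same-plate mean of wells given acetylcholine alone at its 80%-effect dose, minus 3 SD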
mGluR4 antag: acts on human mGluR4 in M1 antagonist selectivity test; shares compounds with M1 antag; CHO-mGluR4 calcium flux, Fluo-4 fluorescence, glutamate EC80; hits give low values; fluorescence response (max-min) at 10 µM; 1,700 compounds, 0.9% hits; AID 678;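 active = fluorescence response below the plate's average for near-maximal glutamate wells, less 3 SD of those wells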;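 also: raw unnormalized fluorescence span taken in the window right after glutamate addition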
Of the large screens only hits and unclear results are named; the others gave an inactive call (follow-up assays come after a bar, where shown). Rule as the data show it, unless noted: active = inhibition above about 20% (passing the limit was not always enough); inactive = the rest.

O=C(Nc1ccc(Cl)cc1)N1CCN(c2ccc3nnc(-c4ccc(F)cc4)n3n2)CC1	hDAT+cocaine 2.8, M1 antag -4.4 | M1 antag confirm 386 | mGluR4 antag inactive
c1cncc(-c2nnc3sc(C4CCCCC4)nn23)c1	none (no result: D1 allo mod, FXIa inh mix, FXIIa inh mix)
CCn1c(SCc2cccc(C)c2)nnc1-c1ccccc1	none (no result: D1 allo mod, FXIa inh mix, M1 agonist, FXIIa inh mix, M1 antag)
COc1ccc(CCn2c(=N)c(C(=O)NCc3ccco3)cc3c(=O)n4ccccc4nc32)cc1	D1 allo mod -3.7, M1 antag -2.7 (no result: hDAT+cocaine) | M1 antag confirm inactive | mGluR4 antag inactive
Cc1nc(NC2=NCN(C3CCCCC3C)CN2)nc2ccccc12 (configuration not stated)	M1 antag -4.9 | M1 antag confirm 258 | mGluR4 antag inactive
COc1ccc(C(c2nnnn2Cc2ccc(F)cc2)N2CCN(c3ccc(OC)cc3)CC2)cc1 (configuration not stated)	M1 antag -3.8 | M1 antag confirm inactive | mGluR4 antag inactive
CCCCCNC(=O)c1ccc2c(=O)[nH]c3c(C(=O)NCC4CCCO4)sc(=S)n3c2c1 (configuration not stated)	none
CN1CCN(c2ccccc2NC(=O)c2ccc(OCc3ccccc3)cc2)CC1	D1 allo mod -4.6, hDAT+cocaine 2.6, M1 antag -2.2 | M1 antag confirm 403 | mGluR4 antag inactive
CC1CCN(CCCn2c(=S)[nH]c3ccccc3c2=O)CC1	none
CCN(CCCNC(=O)c1c(C)cc(=O)oc1C)c1cccc(C)c1	M1 antag -2.9 | M1 antag confirm 522 | mGluR4 antag inactive
O=C(CN1CCC(O)CC1)N1c2ccccc2C=Cc2ccccc21	M1 antag -5.6 | M1 antag confirm 243 | mGluR4 antag inactive
COc1ccc(N2C(=O)CCC(C(=O)N3CCCCC3)C2c2ccc(F)cc2)cc1 (configuration not stated)	none
Cc1ccc(S(=O)(=O)N2CCC(=O)N(C(COCc3ccccc3)C(C)C)CC2)cc1 (configuration not stated)	none (no result: D1 allo mod, FXIa inh mix, M1 agonist, FXIIa inh mix, M1 antag)
CCCC(=O)Nc1ccc2oc(-c3ccncc3)nc2c1	none
Cc1cc(-c2nnc(SCc3ccccn3)o2)no1	M1 antag -1.8 | M1 antag confirm inactive | mGluR4 antag inactive
O=C(CCN1C(=O)C2C3C=CC(C3)C2C1=O)Nc1ccc2c(c1)OCO2 (configuration not stated)	M1 antag -2.6 | M1 antag confirm inactive | mGluR4 antag inactive
CCOc1ccccc1NC(=O)CCC(=O)Nc1ccccc1OCC	none (no result: D1 allo mod, FXIa inh mix, M1 agonist, FXIIa inh mix, M1 antag)
COc1cccc(-n2c(Cc3cc(=O)[nH]c(=O)[nH]3)nnc2SCC(=O)N2CCCC2)c1	none
CCCN1CCN(c2ncnc3c2nnn3Cc2ccccc2)CC1	none
CCN(CC)C(=O)CSc1nc(-c2ccc(C)cc2)nc2c1COC(C)(C)C2	none (no result: D1 allo mod, FXIa inh mix, M1 agonist, FXIIa inh mix, M1 antag)
Cc1ccccc1NC(=O)CC1SC(=NC2CCCCC2)NC1=O (configuration not stated)	none
OCC1OC(n2cnc3c(NC4CCCCC4)ncnc32)C(O)C1O (configuration not stated)	none (no result: D1 allo mod, FXIa inh mix, M1 agonist, FXIIa inh mix, M1 antag)
O=C(NCc1ccccn1)Nc1ccc2c(c1)OCO2	none
CN1CCN(CC(=O)Nc2ccc(Cl)cc2Cl)CC1	none
O=C(CCN1C(=O)C2C3C=CC(C3)C2C1=O)Nc1ccc(F)cc1 (configuration not stated)	none
C[N+]1(C)CCC(=C2c3ccccc3CC(=O)c3sccc32)CC1	none (no result: D1 allo mod, FXIa inh mix, M1 agonist, FXIIa inh mix, M1 antag)
CCOC(=O)c1cnc(-c2ccccc2)nc1N	M1 antag -2.2 | M1 antag confirm inactive | mGluR4 antag inactive
CCNC(=O)c1cc2c(=O)n3cccc(C)c3nc2n(Cc2ccc(C)cc2)c1=N	M1 antag -2.9 | M1 antag confirm inactive | mGluR4 antag inactive
COc1ccc(N2C(=O)CCC(C(=O)N3CCOCC3)C2c2ccc(F)cc2)cc1 (configuration not stated)	M1 antag -3.1 (no result: D1 allo mod, hDAT+cocaine) | M1 antag confirm inactive | mGluR4 antag inactive
Cc1cc(OCCCCCNCCO)cc(C)c1Cl	M1 antag -3.8 (no result: D1 allo mod) | M1 antag confirm inactive | mGluR4 antag inactive
Cc1csc2nc(CNS(=O)(=O)c3ccc4c(c3)OCCO4)cn12	none
COCCn1c(=N)c(C(=O)NCCc2ccc(OC)cc2)cc2c(=O)n3cccc(C)c3nc21	M1 antag -4.4 | M1 antag confirm 311 | mGluR4 antag inactive
CCC(CC)NC(=O)Cc1ccc(S(=O)(=O)N2CCOCC2)s1	none (no result: D1 allo mod, FXIa inh mix, M1 agonist, FXIIa inh mix, M1 antag)
Cn1c(=O)c2c(nc(SCCN3CCCCC3)n2Cc2ccc(Cl)cc2)n(C)c1=O	M1 antag -7.8 (no result: FXIa inh mix, FXIIa inh mix) | M1 antag confirm 87 | mGluR4 antag inactive
CCOC(=O)c1[nH]c2ccc(OC)cc2c1NC(=O)CCN1CCc2ccccc2C1	M1 antag -3.1 (no result: D1 allo mod, FXIa inh mix, FXIIa inh mix) | M1 antag confirm 418 | mGluR4 antag inactive
Cc1nnc(SCC(=O)Nc2nccs2)[nH]c1=O	M1 antag -14 (no result: hDAT+cocaine) | M1 antag confirm inactive | mGluR4 antag inactive
O=c1nc2n(c3ccccc13)Cc1ccccc1-2	none (no result: hDAT+cocaine)
NC(=O)c1c(-c2cccs2)csc1N	none
COc1ccccc1CNC(=O)CCN1C(=O)COc2ccccc21	none
Cn1c(CNc2ccc(Cl)cc2)nnc1SCc1ccccc1	none
Cc1sc(NC(=S)NC(=O)c2cccs2)nc1-c1ccc(C(C)C)cc1	none (no result: D1 allo mod, FXIa inh mix, M1 agonist, FXIIa inh mix, M1 antag)
CCCCCn1c(=O)[nH]c2cc(C(=O)NCCCN3CCCCC3)ccc2c1=O	none
CN1CCN(c2ccccc2NC(=O)Cc2cn(C)c3ccccc23)CC1	M1 antag -0.74 (no result: D1 allo mod) | M1 antag confirm 522 | mGluR4 antag inactive
CCC(C)N(CCNC(=O)CC1Oc2ccccc2NC1=O)C1CCCCC1 (configuration not stated)	M1 antag -11 | M1 antag confirm 61 | mGluR4 antag inactive
CCn1ncc(C2=NOC(C(=O)NCc3ccc(OC)cc3)C2)c1C (configuration not stated)	none
Cc1ccc(/C(C#N)=C\c2ccc(N3CCOCC3)o2)cc1	none (no result: D1 allo mod, FXIa inh mix, M1 agonist, FXIIa inh mix, M1 antag)
C=CCN1C=C2C(=O)C(C)(OC(=O)c3ccc(OC)cc3)C(=O)C(c3ccco3)=C2C=C1CCCC (configuration not stated)	none (no result: D1 allo mod, FXIa inh mix, M1 agonist, FXIIa inh mix, M1 antag)
Cc1sc(NC(=O)c2cccs2)nc1-c1ccccc1	none
CCOC(=O)c1ccc(NC(=O)NCCN2CCCCC2)cc1	M1 antag -3.4 | M1 antag confirm inactive | mGluR4 antag inactive
COC(=O)c1sc(S(=O)(=O)N2CCCCC2)c(C(=O)OC)c1C	M1 antag -4.5 | M1 antag confirm 248 | mGluR4 antag inactive
COC(=O)c1cccc(NC(=O)Cc2ccc(OC)cc2)c1C	none (no result: D1 allo mod, FXIa inh mix, M1 agonist, FXIIa inh mix, M1 antag)
O=C(Nc1ccc(Cl)cc1)N1CCSCC1	M1 antag -2.3 (no result: hDAT+cocaine) | M1 antag confirm inactive | mGluR4 antag inactive
CCOC(=O)c1snc(C(=O)NC2CCCCC2)c1N	M1 antag -2.7 | M1 antag confirm inactive | mGluR4 antag inactive
CN1CCN(CCC(=O)Nc2ccc(OCc3ccccc3)cc2)CC1	M1 antag -1.7 | M1 antag confirm inactive | mGluR4 antag inactive
